Source: PubChem BioAssay (NCATS)
Records with an inconclusive call do not appear. Values without a mark were called inactive. The source made the active and inactive calls. Calls come from the whole dose curve; as a rule, active = well fitted cell-killing curve with a large enough effect; inconclusive = small, poorly fitted or top-dose-only effect, or effect the other way; inactive = no such curve, though single readings can be large or run the other way.

Experiment: Viability qHTS for spleen associated tyrosine kinase inhibitor (SYKi) naive MV4-11 cells (AID 1963823); note: nearly all actives have a fitted effect of over 40% in size
Conditions: MV4-11 AML viability, CellTiter-Glo luminescence, 72 h; series mostly up to 45 µM; viability (% of control): at the top concentration
Method in brief: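 CellTiter-Glo luminescence, 10 min room-temperature incubation, gave viability. Cells: naive MV4-11 (500/well), treated 72 hr at 37 C, 5% CO2.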
Potency is the fitted concentration of half-maximal effect.

Row | Structure (SMILES) | viability (% of control) | Potency
1 | C=C1C[C@]23C[C@H]1CC[C@H]2[C@]1(C)CC[C@H](O)[C@@](C)(C(=O)O)[C@H]1[C@@H]3C(=O)O | 55.5% | –
2 | CCCC(=O)O[C@@H]1[C@@H]2[C@@H](OC(C)=O)[C@]3(C)C(=O)[C@H]4[C@@H](OC(C)=O)C(C)(C)C[C@H]4[C@]3(C)C(=O)[C@@]2(OC(C)=O)C[C@@H]1C | 68.3% [at 17.3 µM] | –
3 | CC1(C)CC[C@]2(C(=O)O)[C@H](O)C[C@]3(C)C(=CCC4[C@@]5(C)CC[C@H](O[C@@H]6O[C@H](CO[C@@H]7OC[C@H](O)[C@H](O)[C@H]7O[C@@H]7OC[C@H](O)[C@H](O)[C@H]7O)[C@@H](O)[C@H](O)[C@H]6O)C(C)(C)C5CC[C@]43C)[C@@H]2C1 (stereo not given in full) | 57.5% [at 9.25 µM] | –
4 | Nc1c(S(=O)(=O)c2ccccc2)c2nc3ccccc3nc2n1-c1ccc(F)cc1 | 75.6% | –
5 | CC1OC(OC2C(OC(=O)[C@]34CCC(C)(C)C[C@H]3C3=CCC5[C@@]6(C)CC[C@H](OC7OC(C(=O)O)C(O)C(O)C7O)C(C)(C)C6CC[C@@]5(C)[C@]3(C)CC4O)OC(CO)C2O)C(O)C(O)C1OC1OCC(O)C(O)C1O (stereo not given in full) | 70.8% [at 9.25 µM] | –
6 | OC[C@H]1O[C@@H](OCCc2ccc(O)cc2)[C@H](O[C@@H]2OC[C@](O)(CO)[C@H]2O)[C@@H](O)[C@@H]1O | 85% [at 17.3 µM] | –
7 | C=C1C(=O)O[C@@H]2[C@H]3C(C)=CC(=O)C3=C(C)[C@@H](OC(=O)/C(C)=C\C)[C@H](O)[C@@H]12 | – | 3.21 µM (active)
8 | C=C1C2(C)CC3C4(C)C=CC(=O)OC(C)(C)C4CCC3(C)C1(C(=O)OC)C(=O)C(C)(O)C2=O (stereo not given) | 56.9% [at 17.3 µM] | –
9 | COc1c(C(CC(C)C)OC(C)=O)ccc(Oc2c(O)cc(C)cc2/C=C/C(C)=O)c1C(=O)O (stereo not given) | 50.6% [at 17.3 µM] | –
10 | CC(C)(O)/C=C/C1=CC(=O)[C@@](C)(O)C[C@H]1O | 65.4% | –
11 | CC(O)(C(=O)C1CC1(CO)COC1OC(CO)C(O)C(O)C1O)C1C(O)CC2C3CC=C4CC(O)CC(O)C4(C)C3C(O)CC21C (stereo not given) | – | 0.217 µM (active)
12 | CC12CCC(OC3OC(CO)C(O)C(OC4OC(CO)C(O)C(O)C4O)C3O)CC1=CCC1C2CCC2(C)/C(=C3/COC(=O)C3)CCC12O (stereo not given) | 73.7% [at 17.3 µM] | –
13 | O=C(O)CC1CC(c2ccccc2)=NO1 (stereo not given) | 41% [at 17.3 µM] | –
14 | CN([C@H]1c2cc(OCCCC(F)(F)F)ccc2OC(C)(C)[C@@H]1O)S(C)(=O)=O | 69.6% | –
15 | COc1cc(C2c3cc(O)c(OC)cc3CC(CO)C2CO)ccc1O (stereo not given) | 94.2% | –
16 | C=C1C(=O)O[C@@H]2CC(C)=C([C@@H](C)CCCOC(C)=O)[C@@H](O)[C@H]12 | 71.7% | –
17 | C=C1CCC2C(C)(C(=O)O)CCCC2(C)C1CCC1=CCOC1=O (stereo not given) | 71.3% | –
18 | CC(=O)OC[C@]12[C@H](OC(C)=O)[C@H](OC(=O)c3ccccc3)[C@@H]3[C@@H](OC(C)=O)[C@]1(OC3(C)C)[C@H](C)C[C@H](OC(=O)c1ccccc1)[C@@H]2OC(=O)c1ccccc1 | 66.6% [at 17.3 µM] | –
19 | C[C@@H]1O[C@@H](O[C@H]2[C@H](O)[C@@H](O)[C@H](O[C@H]3[C@H](O[C@H]4CC[C@@]5(C)C(=CC[C@@H]6C5CC[C@]5(C)[C@@H]7[C@H](C[C@@H]65)O[C@]5(CC[C@@](C)(CO[C@@H]6O[C@H](CO)[C@@H](O)[C@H](O)[C@H]6O)O5)[C@H]7C)C4)O[C@H](CO)[C@@H](O)[C@@H]3O)O[C@@H]2CO)[C@H](O)[C@H](O)[C@H]1O (stereo not given in full) | – | 0.618 µM (active)
20 | CC(C)=CCC[C@@](C)(O)[C@H]1CC[C@]2(C)[C@@H]1[C@H](O)CC1[C@@]3(C)CC[C@H](O[C@@H]4O[C@H](CO)[C@@H](O)[C@H](O)[C@H]4O[C@@H]4O[C@H](CO)[C@@H](O)[C@H](O)[C@H]4O)C(C)(C)[C@@H]3CC[C@]12C (stereo not given in full) | 79% [at 17.3 µM] | –

Row | Structure (SMILES) | viability (% of control) | Potency
21 | CCOC(=O)c1ccc(OCCC2CCN(c3ccc(C)nn3)CC2)cc1 | 72.1% | –
22 | Cc1c(C2=CCN(C(=O)N(C)C(C)C)CC2)nnn1-c1cccnc1F | 55% | –
23 | O=C(O)c1cn(C2CC2)c2cc(N3C[C@@H]4C[C@H]3CN4)c(F)cc2c1=O | 52.8% | –
24 | CC(O)C1CCC2C3CCC4CC(OC5OC(C(=O)O)C(O)C(O)C5O)CCC4(C)C3CCC12C (stereo not given) | 80.2% | –
25 | COc1cc(O)cc(C)c1C(=O)O[C@H]1[C@@H](OC(C)=O)[C@H](n2ccc(=O)[nH]c2=O)O[C@@H]1CO | 99.9% [at 17.3 µM] | –
26 | CCCc1cc(C)n(C)c(=O)c1CN(C)C(=O)c1cc(-c2ccc(N3CCN(C(C)C)CC3)nc2)cc2c1cnn2C(C)C | 65.8% | –
27 | CC1(C)CC[C@]23CO[C@@]4(CCC5[C@@]6(C)CC[C@H](O[C@@H]7OC[C@H](O[C@@H]8O[C@H](CO)[C@@H](O)[C@H](O)[C@H]8O)[C@H](O)[C@H]7O[C@@H]7O[C@H](CO)[C@@H](O[C@@H]8O[C@H](CO)[C@@H](O)[C@H](O)[C@H]8O)[C@H](O)[C@H]7O)[C@@](C)(CO)C6CC[C@@]5(C)[C@]4(C)C[C@H]2OC2OCC(O)C(O)C2O)C3C1 (stereo not given in full) | – | 1.95 µM (active)
28 | C=C1C(OC(C)=O)CCC2(C)CCC(C(C)(C)O)CC12 (stereo not given) | 71.6% | –
29 | C=C1C[C@]23C[C@H]1[C@@H](O)C[C@H]2[C@@]12C=C[C@H](O)[C@@](C)(C(=O)O1)[C@H]2[C@@H]3C(=O)O | 84.4% | –
30 | C=C(C)C1CCC2(C(=O)O)CCC3(C(=O)O)C(CCC4C5(C)CCC(O)C(C)(C(=O)O)C5CCC43C)C12 (stereo not given) | 54.6% [at 17.3 µM] | –
31 | COc1ccc(-c2c(C)c(C(=O)NN3CCCCC3)nn2-c2ccc(Cl)cc2Cl)cc1 | – | 16.4 µM (active)
32 | Cc1ccc(NS(=O)(=O)c2cc3c(cc2N[C@@H](C)CO)NC(=O)CC3)cc1C | – | 20.6 µM (active)
33 | COC(=O)Cn1nc(-c2cccc(OC)c2)c2ccccc21 | 85.2% | –
34 | C=C1[C@@H](C)[C@H]2[C@H](Cc3c[nH]c4ccccc34)NC(=O)[C@]23C(=O)/C=C/C(=O)[C@H](O)/C(C)=C\[C@@H](C)C/C=C/[C@H]3[C@@H]1O | – | 2 µM (active)
35 | Cc1noc(C)c1-c1cc(O)cc(C(O)c2ccccc2)c1 (stereo not given) | – | 1.46 µM (active)
36 | C=C1CC2[C@]3(C)C(=C(O)C(=O)[C@@]2(C)[C@]2(C(=O)OC)C(=O)C(C)OC(=O)[C@@]12C)C(C)(C)C(=O)CC3O (stereo not given in full) | 59.7% [at 17.3 µM] | –
37 | CC/C=C\[C@H](O)[C@H](O)C1=C(C)C(=O)[C@]2(O1)C(=O)N[C@@](O)(C(=O)c1ccccc1)[C@@H]2O | 73.7% [at 17.3 µM] | –
38 | C=C1[C@@H]2CC[C@@H]3[C@@](CCC4C(C(=O)O)(C(=O)O)C[C@@H](O[C@@H]5O[C@H](CO)[C@@H](O)[C@H](O)[C@H]5OC(=O)CC(C)C)C[C@]43C)(C2)[C@H]1O (stereo not given in full) | 51.5% [at 17.3 µM] | –
39 | C[C@@H]1CC2C3C[C@H](F)C4=CC(=O)C=C[C@]4(C)[C@@]3(F)[C@@H](O)C[C@]2(C)[C@@]1(OC(=O)c1ccco1)C(=O)SCF (stereo not given in full) | – | 6.61 µM (active)
40 | CCC(=O)O[C@H]1C(C)(C)[C@H]([C@@H](O)C(=O)OC)[C@]2(C)C(=O)[C@@]1(O)[C@H]1O[C@]13C1CC(=O)O[C@@H](c4ccoc4)[C@]1(C)CCC32 (stereo not given in full) | 30.2% [at 17.3 µM] | –
